# For some assays here: Measured potencies and affinities stand elsewhere.
# Columns and labels:
# Set-up in all cases: scale not given: direction of the effect not stated beside the values
# [1] = molecular target: Protein translocase subunit SecA (Escherichia coli (strain K12)) (UniProt P10408); experiment: Assay to Identify E. coli SecA ATPase Inhibitors; format: functional; details: 30 µM
# [2] = molecular target: T1, Ubiquitin-activating enzyme e1, putative (Leishmania donovani (strain BPK282A1)) (UniProt E9BSI1); experiment: Leishmania donovani Ubiquitin Activating Enzyme (LdE1); format: functional; details: 30 µM
# T1 sequence (whole entry): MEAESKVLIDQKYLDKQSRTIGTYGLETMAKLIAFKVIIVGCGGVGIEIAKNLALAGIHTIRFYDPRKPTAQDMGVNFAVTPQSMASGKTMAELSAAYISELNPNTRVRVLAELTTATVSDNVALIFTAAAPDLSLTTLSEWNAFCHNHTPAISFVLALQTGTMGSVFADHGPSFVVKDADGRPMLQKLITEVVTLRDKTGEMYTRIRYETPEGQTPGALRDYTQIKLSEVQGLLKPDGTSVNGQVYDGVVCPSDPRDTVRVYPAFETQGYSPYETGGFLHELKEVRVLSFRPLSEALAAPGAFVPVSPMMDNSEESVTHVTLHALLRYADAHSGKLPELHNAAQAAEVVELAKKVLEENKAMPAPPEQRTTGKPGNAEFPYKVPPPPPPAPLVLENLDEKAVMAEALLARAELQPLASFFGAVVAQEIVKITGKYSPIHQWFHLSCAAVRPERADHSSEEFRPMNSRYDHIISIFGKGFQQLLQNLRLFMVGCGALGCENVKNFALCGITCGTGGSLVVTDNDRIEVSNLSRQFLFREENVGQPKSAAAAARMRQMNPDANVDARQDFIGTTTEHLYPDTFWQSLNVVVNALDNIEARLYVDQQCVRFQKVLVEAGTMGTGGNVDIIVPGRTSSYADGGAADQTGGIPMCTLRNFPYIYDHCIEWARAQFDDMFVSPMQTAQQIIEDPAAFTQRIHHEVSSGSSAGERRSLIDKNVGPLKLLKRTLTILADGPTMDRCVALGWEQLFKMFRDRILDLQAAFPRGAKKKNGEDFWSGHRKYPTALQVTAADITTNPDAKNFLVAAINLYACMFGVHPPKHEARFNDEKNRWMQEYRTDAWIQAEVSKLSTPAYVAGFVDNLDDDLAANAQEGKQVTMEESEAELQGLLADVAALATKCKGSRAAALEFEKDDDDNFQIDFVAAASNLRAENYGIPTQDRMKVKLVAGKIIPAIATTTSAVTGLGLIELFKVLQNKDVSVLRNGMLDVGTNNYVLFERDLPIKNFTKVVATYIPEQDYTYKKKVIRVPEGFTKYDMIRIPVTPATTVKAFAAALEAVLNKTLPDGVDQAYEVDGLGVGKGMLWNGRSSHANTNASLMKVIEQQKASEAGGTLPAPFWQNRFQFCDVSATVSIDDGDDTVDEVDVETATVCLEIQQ
# [3] = molecular target: AMP-activated protein kinase, AMPK (Homo sapiens) (UniProt P54646+O43741+P54619+Q9UGJ0+Q9Y478+Q13131+Q9UGI9); experiment: AMP-dependent Kinase enzyme assay. An in vitro enzyme assay that detects ADP turnover that is directly proportional to AMPK activity. This uses naive AMPK that is activated during the assay with MK-8722; format: functional; details: 30 µM
# [4] = molecular target: Sialic acid-binding Ig-like lectin 9 (Homo sapiens) (UniProt Q9Y336); experiment: Hs-Siglec9 ALPHAscreen SOP 20170721; details: 10 µM
# Sialic acid-binding Ig-like lectin 9 (Homo sapiens), sequence (Q9Y336 whole entry): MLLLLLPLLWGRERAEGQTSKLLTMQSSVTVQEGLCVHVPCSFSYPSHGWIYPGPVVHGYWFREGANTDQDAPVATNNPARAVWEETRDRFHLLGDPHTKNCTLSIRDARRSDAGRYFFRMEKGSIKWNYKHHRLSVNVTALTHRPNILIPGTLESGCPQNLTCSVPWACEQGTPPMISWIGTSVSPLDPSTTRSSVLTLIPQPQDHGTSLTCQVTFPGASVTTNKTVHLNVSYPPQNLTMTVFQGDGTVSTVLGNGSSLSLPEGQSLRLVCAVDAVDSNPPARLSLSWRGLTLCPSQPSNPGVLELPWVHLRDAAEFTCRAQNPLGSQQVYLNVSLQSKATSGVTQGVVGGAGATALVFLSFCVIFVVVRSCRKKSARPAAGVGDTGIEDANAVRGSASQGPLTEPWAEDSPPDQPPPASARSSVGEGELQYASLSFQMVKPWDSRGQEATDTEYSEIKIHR
# [5] = tested on: Trypanosoma cruzi; experiment: Trypanosoma cruzi phosphomannomutase and mannose-1-phosphate guanylyltransferase assay; format: functional; details: 10 µM
# [6] = molecular target: T2, Arginase-2, mitochondrial (Homo sapiens) (UniProt P78540); experiment: in vitro enzyme assay to detect the production of urea directly proportional to the activity of Arginase II; format: functional; details: 33.3 µM; note: in the data most compounds retested in dose-response had high values
# T2 sequence (whole entry): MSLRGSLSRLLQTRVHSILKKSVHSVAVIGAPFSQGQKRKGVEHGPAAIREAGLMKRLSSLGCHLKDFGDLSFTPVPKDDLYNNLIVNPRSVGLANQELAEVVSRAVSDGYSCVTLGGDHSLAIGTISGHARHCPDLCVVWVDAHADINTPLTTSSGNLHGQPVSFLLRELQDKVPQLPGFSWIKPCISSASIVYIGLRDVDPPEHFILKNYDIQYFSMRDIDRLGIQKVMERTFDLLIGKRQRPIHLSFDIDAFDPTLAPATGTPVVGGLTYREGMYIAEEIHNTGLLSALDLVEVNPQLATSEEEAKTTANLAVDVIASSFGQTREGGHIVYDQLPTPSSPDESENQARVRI
# [7] = molecular target: T3, Proteasome subunit beta (Trypanosoma cruzi) (UniProt O96673); experiment: Trypanosoma cruzi proteasome chymotrypsin-like activity (TcProtChymo) assay.; note: in the data most compounds retested in dose-response had high values; format: functional; details: 9.37 µM
# T3 sequence (whole entry): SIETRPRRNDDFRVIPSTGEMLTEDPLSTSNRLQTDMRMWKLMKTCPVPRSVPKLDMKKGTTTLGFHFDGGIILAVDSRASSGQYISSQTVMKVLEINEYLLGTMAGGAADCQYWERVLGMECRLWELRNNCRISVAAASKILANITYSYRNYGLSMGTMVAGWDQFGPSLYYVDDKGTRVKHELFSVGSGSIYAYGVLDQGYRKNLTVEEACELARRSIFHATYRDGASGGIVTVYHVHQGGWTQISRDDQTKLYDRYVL
# [8] = organism: Homo sapiens; experiment: To identify inhibition of the IFN signalling (Jak-Stat) pathway via expression of an eGFP reporter gene under the control of an IFN-stimulated response element (ISRE) containing MxA promoter.; format: functional; details: 30 µM
# [9] = molecular target: T4, Tyrosyl-tRNA synthetase, putative (Trypanosoma cruzi (strain CL Brener)) (UniProt Q4DSP6); experiment: Trypanosoma cruzi tyrosyl tRNA synthetase (TcYRS) _High Tyrosine SOP; format: functional; details: 30 µM; note: in the data most compounds retested in dose-response had high values
# T4 sequence (whole entry): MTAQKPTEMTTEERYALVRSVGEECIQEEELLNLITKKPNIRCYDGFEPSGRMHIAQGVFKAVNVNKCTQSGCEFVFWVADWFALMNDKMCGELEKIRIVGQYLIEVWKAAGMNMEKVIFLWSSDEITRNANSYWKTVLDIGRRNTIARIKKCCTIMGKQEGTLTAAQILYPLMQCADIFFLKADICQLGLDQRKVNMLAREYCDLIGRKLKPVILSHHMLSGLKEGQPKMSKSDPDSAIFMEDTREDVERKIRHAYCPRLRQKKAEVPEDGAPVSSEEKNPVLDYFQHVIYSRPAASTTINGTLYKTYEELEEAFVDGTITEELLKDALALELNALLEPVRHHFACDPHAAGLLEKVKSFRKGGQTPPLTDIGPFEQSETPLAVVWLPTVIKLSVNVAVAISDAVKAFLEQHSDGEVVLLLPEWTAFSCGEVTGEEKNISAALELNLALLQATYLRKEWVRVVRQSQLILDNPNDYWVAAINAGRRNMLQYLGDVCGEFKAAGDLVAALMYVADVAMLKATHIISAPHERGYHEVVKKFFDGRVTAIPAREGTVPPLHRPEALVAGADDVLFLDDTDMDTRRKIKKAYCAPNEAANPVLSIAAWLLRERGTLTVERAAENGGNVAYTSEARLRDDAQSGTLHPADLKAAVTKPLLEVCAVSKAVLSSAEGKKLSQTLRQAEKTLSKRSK
# [10] = molecular target: T4, Tyrosyl-tRNA synthetase, putative (Trypanosoma cruzi (strain CL Brener)); experiment: Trypanosoma cruzi tyrosyl tRNA synthetase (TcYRS) SOP; format: functional; details: 30 µM
# [11] = molecular target: Chromo domain-containing protein 1 (Saccharomyces cerevisiae (strain ATCC 204508 / S288c) (Baker's yeast)) (UniProt P32657); experiment: ScCHD-1 Enzyme Inhibition Assay; format: functional; details: 30 µM; note: in the data most compounds retested in dose-response had high values
# Chromo domain-containing protein 1 (Saccharomyces cerevisiae (strain ATCC 204508 / S288c) (Baker's yeast)), sequence (P32657 whole entry, the tested form may be a part): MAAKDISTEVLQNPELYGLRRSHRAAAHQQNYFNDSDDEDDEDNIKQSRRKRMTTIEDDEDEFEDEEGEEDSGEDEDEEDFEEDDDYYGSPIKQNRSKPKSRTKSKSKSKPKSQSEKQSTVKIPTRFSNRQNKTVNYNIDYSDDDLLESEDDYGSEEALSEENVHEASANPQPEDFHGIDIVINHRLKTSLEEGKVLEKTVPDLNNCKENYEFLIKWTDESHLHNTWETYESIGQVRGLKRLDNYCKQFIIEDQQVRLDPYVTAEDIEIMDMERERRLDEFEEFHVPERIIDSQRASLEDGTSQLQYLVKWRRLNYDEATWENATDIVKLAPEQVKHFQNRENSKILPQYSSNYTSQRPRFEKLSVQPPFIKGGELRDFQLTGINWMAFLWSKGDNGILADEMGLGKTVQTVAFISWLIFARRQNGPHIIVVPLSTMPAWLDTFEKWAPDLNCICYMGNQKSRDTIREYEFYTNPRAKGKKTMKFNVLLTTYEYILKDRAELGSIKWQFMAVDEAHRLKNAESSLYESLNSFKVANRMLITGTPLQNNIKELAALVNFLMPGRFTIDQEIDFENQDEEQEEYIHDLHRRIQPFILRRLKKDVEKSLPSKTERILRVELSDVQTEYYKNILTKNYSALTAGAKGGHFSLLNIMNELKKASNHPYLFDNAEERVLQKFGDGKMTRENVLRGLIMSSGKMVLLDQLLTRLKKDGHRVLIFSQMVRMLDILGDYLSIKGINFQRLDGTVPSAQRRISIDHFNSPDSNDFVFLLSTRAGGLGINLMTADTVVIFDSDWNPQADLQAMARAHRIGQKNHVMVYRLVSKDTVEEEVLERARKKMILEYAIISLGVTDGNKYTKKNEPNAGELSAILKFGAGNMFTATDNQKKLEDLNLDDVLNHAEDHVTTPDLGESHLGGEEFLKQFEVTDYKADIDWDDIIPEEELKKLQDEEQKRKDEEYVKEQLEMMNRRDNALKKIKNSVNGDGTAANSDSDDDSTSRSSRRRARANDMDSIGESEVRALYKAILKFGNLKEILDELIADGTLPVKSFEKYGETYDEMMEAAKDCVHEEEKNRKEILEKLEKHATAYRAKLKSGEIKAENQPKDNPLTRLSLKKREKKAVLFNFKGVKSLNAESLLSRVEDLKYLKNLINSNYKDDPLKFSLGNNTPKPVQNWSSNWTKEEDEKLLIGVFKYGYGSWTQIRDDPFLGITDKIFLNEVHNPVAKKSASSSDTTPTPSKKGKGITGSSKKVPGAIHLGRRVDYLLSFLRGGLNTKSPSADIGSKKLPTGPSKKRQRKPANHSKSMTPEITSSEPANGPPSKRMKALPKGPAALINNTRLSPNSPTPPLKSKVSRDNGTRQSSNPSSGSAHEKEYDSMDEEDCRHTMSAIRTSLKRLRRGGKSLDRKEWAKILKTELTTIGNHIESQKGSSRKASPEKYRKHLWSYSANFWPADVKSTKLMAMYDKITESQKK
# Protein translocase subunit SecA (Escherichia coli (strain K12)), sequence (P10408 whole entry): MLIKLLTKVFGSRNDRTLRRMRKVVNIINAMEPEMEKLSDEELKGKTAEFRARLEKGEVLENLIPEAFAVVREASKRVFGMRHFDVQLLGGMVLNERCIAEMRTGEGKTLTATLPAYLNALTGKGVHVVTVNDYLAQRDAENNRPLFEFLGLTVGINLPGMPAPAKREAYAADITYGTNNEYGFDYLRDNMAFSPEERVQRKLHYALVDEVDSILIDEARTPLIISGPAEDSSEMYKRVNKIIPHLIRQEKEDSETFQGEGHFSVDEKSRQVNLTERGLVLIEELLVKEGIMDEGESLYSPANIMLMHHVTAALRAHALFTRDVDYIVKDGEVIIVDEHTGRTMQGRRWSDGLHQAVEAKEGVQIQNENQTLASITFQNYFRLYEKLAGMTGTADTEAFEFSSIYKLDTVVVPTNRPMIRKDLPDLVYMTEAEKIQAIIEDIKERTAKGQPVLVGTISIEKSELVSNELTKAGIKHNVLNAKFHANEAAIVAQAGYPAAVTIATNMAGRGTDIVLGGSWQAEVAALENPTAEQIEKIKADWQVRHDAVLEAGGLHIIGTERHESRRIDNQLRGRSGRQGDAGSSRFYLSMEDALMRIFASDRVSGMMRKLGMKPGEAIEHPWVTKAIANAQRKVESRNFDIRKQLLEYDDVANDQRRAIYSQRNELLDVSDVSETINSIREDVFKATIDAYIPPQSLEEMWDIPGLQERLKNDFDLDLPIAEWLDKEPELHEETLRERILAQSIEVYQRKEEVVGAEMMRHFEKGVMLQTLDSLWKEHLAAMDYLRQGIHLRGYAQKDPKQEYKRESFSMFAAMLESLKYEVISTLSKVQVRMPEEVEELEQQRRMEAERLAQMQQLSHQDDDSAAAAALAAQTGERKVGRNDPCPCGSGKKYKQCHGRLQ
SMILES,Percent Effect [1] [%],Percent Effect [2] [%],Percent Effect [3] [%],Percent Effect [4] [%],Percent Effect [5] [%],Percent Effect [6] [%],Percent Effect [7] [%],Percent Effect [8] [%],Percent Effect [9] [%],Percent Effect [10] [%],Percent Effect [11] [%]
COC(=O)c1cccn1C1CCN(C(=O)c2cc(C)ccc2O)CC1,-8.92,18.2,3.73,-0.853,-7.12,0.712,6.25,38.3,2.91,9.76,-5.74
COc1c(CNCc2ccnc(N3CCCC3)c2)c(C)nn1C,-5.03,3.8,-1.28,2.4,0.103,-0.215,-4.12,7.98,7.29,15.2,-7.79
COCCCN(C)Cc1nc2c(cnn2C)c(=O)[nH]1,-5.54,21.1,-0.426,-2.13,7.75,3.96,18.4,-3.84,2.46,25.9,-9.74
CCSc1cc(C(=O)NCc2ccccc2O)ccn1,-5.37,0,5.33,-0.329,7.05,-0.909,12.2,44.3,3.23,5,-5.04
COCCOc1ncccc1C(=O)Nc1ccc(-n2cncn2)c(F)c1,-2.86,10.5,0.415,9.57,0,0,17.5,-26.4,7.35,12.2,-9.99
COc1cccc(F)c1C(=O)N1C[C@@H](CN(C)CCO)[C@@H](CO)C1,-8.11,5.2,-2.26,3.34,-2.26,-5.52,2.16,-11,2.15,8.64,-0.727
CCCN(CCO)C(=O)C1CCC(=O)N(CCc2ccc(Cl)cc2)C1 (stereo unspecified),0.568,6.94,1.97,-2.89,2.23,3.53,8.77,-9.44,4.21,7.69,-5.01
CCN1CC2(CC1=O)CN(Cc1cccs1)CCN(C(=O)C(C)C)C2 (stereo unspecified),-5.19,-5.41,2.9,-2.56,-2.73,-3.33,7.35,-3.43,4.95,11,4.59
Cc1cnn(CC(C)NCc2ccc(-n3cccn3)cc2)c1 (stereo unspecified),-1.91,1.27,2.55,-4.21,-3.18,0.645,-0.858,-0.795,0,-12.7,-18.2
CN(C)C(=O)N[C@@H]1CN(Cc2ccc3c(c2)OCO3)[C@@H]2CCCO[C@@H]21,-4.35,5.33,4.23,8.52,-0.386,-58.6,14.5,1.11,7.29,17.5,-5.44
c1cnn(CC2CN(Cc3nc(-c4ccsc4)no3)CCO2)c1 (stereo unspecified),-2.55,10.5,-2.23,16.5,-1.13,0.766,-2.34,6.35,1.47,9.76,0.902
Cc1ncc2c(n1)CN(Cc1nnc(-c3occc3C)o1)CC2,-2.4,18.9,-24.9,14.5,6.04,2.03,6.82,-0.684,22.8,30.5,-8.36
CSc1ccc(-c2nc(CN3CCC(NC(C)=O)C3)c(C)o2)cc1 (stereo unspecified),-6.31,-5.41,0.887,-0.709,-4.25,-3.33,2.93,18.4,4.76,7.32,-1.88
COCCN1CCC(CNC(=O)c2cc(C)cc(C)c2)C1 (stereo unspecified),-6.49,10.5,-7.62,15.5,6.26,-1.8,8.88,-10.5,6.4,13.6,-4.84
CC(C)Cc1cc(NC(=O)c2ccc[nH]2)n(C)n1,-5.53,5.2,3.29,6.59,-5.24,-5.34,-0.169,0.305,5.83,14.6,-7.26
CN(CCn1nc2ccccn2c1=O)CC(=O)NC1CC1,0.259,-2.63,7.37,-0.458,-2.63,15.4,10.4,-11.8,2.13,0,-5.38
